Data from PubChem BioAssay (NCATS).
“And” between values parts separate entries of the source, which are not always exact repeats. Equal entries are not always repeated. Inconclusive results are not listed. The source made the active and inactive calls. Unless noted, calls come from the whole dose curve; as a rule, active = well fitted curve in the direction sought with a large enough effect; inconclusive = small, poorly fitted or top-dose-only effect, or another doubt; inactive = no such curve, though single readings can be large; an effect the other way counts as inactive or inconclusive.

Assays:
[1] = Cell Viability - BJ (AID 421; calls by dose curve;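 note: potency is the fitted concentration of half-maximal effect; cells exposed to compound for 40 hours at 37 °C before readout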); settings: BJ fibroblast viability, qHTS
Summary of the method: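 Luminescent ATP signal (CellTiter-Glo, 20 min at room temperature) served as the read-out of viable BJ cells after 40 hours of compound treatment. Responses were scaled between DMSO and 100 uM tamoxifen, and AC50 values were obtained by Hill modeling.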

[2] = Cell Viability - Mesenchymal (AID 546); settings: mesenchymal cells viability, qHTS; activity change, negative = cytotoxicity: at 91.7 µM (top of the series);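 note: cells exposed to compound for 40 hours before reading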; note: potency is the fitted concentration of half-maximal effect;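 for activity change, negative = cytotoxicity: 0% = DMSO only and -100% = 100 µM tamoxifen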
Summary of the method: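 Human kidney mesenchymal cells from normal renal glomeruli, 1000 cells/well, rested 5 hr at 37 °C, then treated 40 hr at 37 °C in complete medium. Cellular ATP read by CellTiter-Glo luminescence; AC50 from Hill-equation fits.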

[3] = MultiTox-Fluor Cytotoxicity Assay - LYMP1-002 - Live Cells (AID 955); note: % is set by controls: 0 for no effect and ±100 for the full control effect
Summary of the method: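 Human lymphoblastoid LYMP1-002 cells, 2500/well in complete medium, rested 5 hr at 37 C, then exposed to compounds for 16 hr at 37 C. Live-cell protease cleavage of GF-AFC read by fluorescence (Ex/Em 405/510) after 60 min at room temperature; AC50 from Hill fits.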

[4] = MultiTox-Fluor Cytotoxicity Assay - LYMP1-003 - Live Cells (AID 962);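 note: 0% = DMSO only and full loss = 92 µM tetraoctylammonium bromide; cytotoxic hits lower the live-cell protease signal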
Summary of the method: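 LYMP1-003 human lymphoblastoid cells (2500/well) in complete medium were preincubated 5 hr at 37 C, then exposed to compounds for 16 hr at 37 C. Live-cell protease cleavage of GF-AFC read by fluorescence (Ex/Em 405/510); AC50 from Hill fits.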

[5] = Cell Viability - LYMP1-003 - Assay at 40 hr (AID 964); note: nearly all actives have a fitted effect of over 60% in size; note: potency is the fitted concentration of half-maximal effect
Summary of the method: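 Human lymphoblastoid LYMP1-003 cells, 2500/well in complete medium, rested 5 hr at 37 C, then exposed to compounds for 40 hr at 37 C. Viability read as intracellular ATP by CellTiter-Glo luminescence; AC50 from Hill fits of concentration-response data.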

[6] = Cell Viability - LYMP2-009 (AID 968); note: nearly all actives have a fitted effect of over 55% in size; note: potency is the fitted concentration of half-maximal effect
[7] = Cell Viability - LYMP2-011 (AID 969); note: nearly all actives have a fitted effect of over 60% in size; note: potency is the fitted concentration of half-maximal effect
Summary of the method: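 Human lymphoblastoid cells (2500/well) were plated in complete medium, preincubated 5 hr at 37 C, then exposed to compounds for 24 hr at 37 C. Intracellular ATP was read by CellTiter-Glo luminescence, and AC50 came from Hill-equation concentration-response fits.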

[8] = Cell Viability - LYMP2-013 (AID 970); note: nearly all actives have a fitted effect of over 55% in size; note: potency is the fitted concentration of half-maximal effect
Summary of the method: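 Human lymphoblastoid cells, 2500/well, were preincubated 5 hr at 37 C, then treated with compounds for 24 hr at 37 C in complete medium. Intracellular ATP was read by CellTiter-Glo luminescence; AC50 from Hill-equation fits of concentration-response data.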

[9] = Cell Viability - LYMP2-019 (AID 973); note: nearly all actives have a fitted effect of over 55% in size; note: potency is the fitted concentration of half-maximal effect;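 for activity change, negative = cytotoxicity: 0% = DMSO alone and full effect = 92 µM tetraoctylammonium bromide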
Summary of the method: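 Human lymphoblastoid cells were seeded at 2500 cells/well, preincubated 5 hr at 37 C, then exposed to compounds for 24 hr at 37 C in complete medium. Intracellular ATP was measured by CellTiter-Glo luminescence; AC50 from Hill fits.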

[10] = Cell Viability - LYMP2-021 (AID 974);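 note: compound exposure lasts 24 hours at 37 °C; nearly all actives have a fitted effect of over 55% in size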; note: potency is the fitted concentration of half-maximal effect; for activity change, negative = cytotoxicity: % is set by controls: 0 for no effect and ±100 for the full control effect
Summary of the method: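 Human lymphoblastoid cells (2500/well) were preincubated 5 hr at 37 C, then exposed to compounds for 24 hr at 37 C in complete medium. Intracellular ATP was read by CellTiter-Glo luminescence; AC50 came from Hill-equation fits of concentration-response data.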

[11] = Cell Viability - LYMP2-025 (AID 976);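 note: plate controls were DMSO only for no effect and tetraoctylammonium bromide control for full effect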
Summary of the method: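 Human lymphoblastoid LYMP2-025 cells (2500/well) were pre-incubated 5 hr at 37 C, then treated with compounds for 24 hr at 37 C in complete medium. Viability was read as intracellular ATP by CellTiter-Glo luminescence; AC50 from Hill fits.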

[12] = Cell Viability - LYMP2-002 (AID 977);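 note: compound exposure lasted 24 h at 37 °C; plate controls were DMSO only for no effect and 92 µM tetraoctylammonium bromide for full effect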
Summary of the method: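 Human lymphoblastoid LYMP2-002 cells, 2500 per well, exposed to compounds for 24 h at 37 C in complete medium; viability read as intracellular ATP by CellTiter-Glo luminescence, AC50 from Hill fits.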

[13] = Cell Viability - LYMP2-006 (AID 978); note: nearly all actives have a fitted effect of over 60% in size; note: potency is the fitted concentration of half-maximal effect; for activity change, negative = cytotoxicity: % is set by controls: 0 for no effect and ±100 for the full control effect
Summary of the method: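 In this cytotoxicity screen, the human lymphoblastoid line grew in complete medium with test compounds for 24 hr at 37 C. Cellular ATP served as the viability signal.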

[14] = Cell Viability - LYMP2-008 (AID 980); note: nearly all actives have a fitted effect of over 60% in size; note: potency is the fitted concentration of half-maximal effect; for activity change, negative = cytotoxicity: % is set by controls: 0 for no effect and ±100 for the full control effect
Summary of the method: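 Human lymphoblastoid cells (2500/well) were plated, held 5 hr at 37 C, then exposed to compounds for 24 hr at 37 C in complete medium. Intracellular ATP was read by CellTiter-Glo luminescence; AC50 from Hill-fitted concentration-response.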

[15] = Cell Viability - LYMP2-012 (AID 982); note: potency is the fitted concentration of half-maximal effect;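 for activity change, negative = cytotoxicity: 0% = DMSO only and full loss = 92 µM tetraoctylammonium bromide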
[16] = Cell Viability - LYMP2-022 (AID 987); note: nearly all actives have a fitted effect of over 55% in size; note: potency is the fitted concentration of half-maximal effect
Summary of the method: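 Human lymphoblastoid cells, 2500/well, preincubated 5 hr at 37 C, then exposed to compounds over a concentration range for 24 hr at 37 C in complete medium. Viability read as intracellular ATP by CellTiter-Glo luminescence after 30 min at room temperature; AC50 from Hill fits.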

[17] = qHTS assay for small molecule agonists of retinoid X receptor alpha signaling (AID 588544); settings: HEK293T RXRa-UAS-bla, beta-lactamase reporter, 18 h; 530 nm emission
[18] = qHTS assay for environmental chemicals that activate the Aryl hydrocarbon Receptor (AhR) signaling pathway (AID 651777); settings: 1A2-DRE human hepatoma cells, luciferase, 24 h; activation: stronger effect = higher value; note: nearly all actives have a fitted effect of over 15% in size; note: potency is the fitted concentration of half-maximal effect; for activation: % of control where 0% means no effect
Summary of the method: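 AhR activation is scored as a rise in luciferase from a stable DRE–CYP1A2 promoter construct in human hepatoma cells. Treatment lasts 24 hr at 37 C; detection uses One-Glo after 30 min at room temperature.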

[19] = qHTS assay for small molecule agonists of the antioxidant response element (ARE) signaling pathway measured by Nrf2-dependant transcriptional activity (AID 720636; active = well fitted curve in the direction sought with a large enough effect in the repeat runs; an effect the other way counts as inactive or inconclusive;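 note: HepG2 cells with an ARE-driven luciferase reporter; % of control where 0% means no effect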)
Summary of the method: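 First, ARE-luc HepG2 cells attached for 6 hr at 37 C in 1% dialyzed FBS medium. Next, compound or DMSO was added and incubated 16 hr. Finally, ONE-Glo reagent was added and luminescence measured after 30 min.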

CC(C)COC(=O)COc1cc(Cl)c(Cl)cc1Cl
-5.32%: max response [17]
inactive: Potency [1] > 92 µM | Potency [2] | outcome [3] | Potency [4] | Potency [5] | Potency [6] | Potency [7] | Potency [8] | Potency [9] | Potency [10] | Potency [11] | Potency [12] | Potency [13] | Potency [14] | Potency [15] | Potency [16] | activation [18] 1.79% | Potency [19]

CC1=C(/C=C/C(C)=C/C=C/C(C)=C/C=O)C(C)(C)CCC1
active: Potency [1] 35.2 µM | Potency [2] 31.6 µM | Potency [5] 50.1 µM | Potency [6] 39.8 µM | Potency [7] 63.1 µM | Potency [8] 50.1 µM | Potency [9] 50.1 µM | Potency [10] 50.1 µM | Potency [13] 63.1 µM | Potency [14] 39.8 µM | Potency [15] 50.1 µM | Potency [16] 39.8 µM
inactive: activation [18] 4.9%

S=C(NC1CCCCC1)NC1CCCCC1
7.4%: max response [17]
inactive: Potency [2] | outcome [3] | Potency [4] | Potency [5] | Potency [6] | Potency [7] | Potency [8] | Potency [9] | Potency [10] | Potency [11] | Potency [12] | Potency [13] | Potency [14] | Potency [15] | Potency [16] | activation [18] 5.57% | Potency [19]

CC(C)(C)C(=O)C1C(=O)c2ccccc2C1=O
inactive: Potency [1] > 92 µM | Potency [2] | outcome [3] | Potency [4] | Potency [5] | Potency [6] | Potency [7] | Potency [8] | Potency [9] | Potency [10] | Potency [11] | Potency [12] | Potency [16] | activation [18] 5.77% | Potency [19]

Nc1cc(C(=O)O)c(O)c(S(=O)(=O)O)c1
11.2%: max response [17]
inactive: Potency [1] > 92 µM | Potency [2] | outcome [3] | Potency [4] | Potency [5] | Potency [6] | Potency [7] | Potency [8] | Potency [9] | Potency [10] | Potency [11] | Potency [12] | Potency [13] | Potency [14] | Potency [15] | Potency [16] | activation [18] -2.49% | Potency [19]

O=Nc1ccc(Nc2ccccc2)cc1
inactive: Potency [2]

O=C1c2ccccc2C(=O)C1(O)O
inactive: Potency [2] | outcome [3] | Potency [4] | Potency [5] | Potency [6] | Potency [7] | Potency [10] | Potency [11] | Potency [12] | Potency [13] | Potency [14] | activation [18] -0.0089% | Potency [19]
5.07%: max response [17]

C=CC1CO1 (configuration not stated)
-16.9%: max response [17]
inactive: Potency [1] > 92 µM | Potency [2] | outcome [3] | Potency [4] | Potency [5] | Potency [6] | Potency [7] | Potency [8] | Potency [9] | Potency [10] | Potency [11] | Potency [12] | Potency [13] | Potency [14] | Potency [15] | Potency [16] | activation [18] -0.433% | Potency [19]

Nc1ccc2c(c1)C(=O)c1ccccc1C2=O
6.46% and 2.42%: max response [17]
inactive: Potency [1] > 92 µM | outcome [3] | Potency [4] | Potency [5] | Potency [8] | Potency [11] | Potency [13] | Potency [14] | Potency [15]
active: Potency [18] 14.1 µM and 44.7 µM

CCCCCCc1ccc(-c2ccc(C#N)cc2)cc1
inactive: Potency [1] > 92 µM | Potency [2] | outcome [3] | Potency [4] | Potency [5] | Potency [6] | Potency [7] | Potency [8] | Potency [9] | Potency [10] | Potency [11] | Potency [12] | Potency [13] | Potency [14] | Potency [15] | Potency [16] | Potency [19]
-25.6%: max response [17]
